Where “and” joins values, the source holds several entries; their conditions need not be identical. Equal entries are not always repeated. In all, about 16,000 compounds went through this assay and about 5,800 (36%) were called active. Another 23% or so got no clear call; they are omitted. The list shows a part of the results. Values without a mark were called inactive. The call rests on the fitted dose curve; in most records, active means well fitted curve in the direction sought with a large enough effect; inconclusive means small, poorly fitted or top-dose-only effect, or effect the other way; inactive means no such curve, though single readings can be large or run the other way.
These molecules were tested against Cytochrome P450 2C19 (Homo sapiens) (UniProt P33261) (assay: Cytochrome panel assay with activity outcomes). Conditions: recombinant CYP, pro-luciferin dealkylation, luminescence, p450-cyp2c19; series mostly up to 57.1 µM; activity, negative = inhibition: at the top concentration.
Chain of Cytochrome P450 2C19 (Homo sapiens) (P33261 whole entry, looked up): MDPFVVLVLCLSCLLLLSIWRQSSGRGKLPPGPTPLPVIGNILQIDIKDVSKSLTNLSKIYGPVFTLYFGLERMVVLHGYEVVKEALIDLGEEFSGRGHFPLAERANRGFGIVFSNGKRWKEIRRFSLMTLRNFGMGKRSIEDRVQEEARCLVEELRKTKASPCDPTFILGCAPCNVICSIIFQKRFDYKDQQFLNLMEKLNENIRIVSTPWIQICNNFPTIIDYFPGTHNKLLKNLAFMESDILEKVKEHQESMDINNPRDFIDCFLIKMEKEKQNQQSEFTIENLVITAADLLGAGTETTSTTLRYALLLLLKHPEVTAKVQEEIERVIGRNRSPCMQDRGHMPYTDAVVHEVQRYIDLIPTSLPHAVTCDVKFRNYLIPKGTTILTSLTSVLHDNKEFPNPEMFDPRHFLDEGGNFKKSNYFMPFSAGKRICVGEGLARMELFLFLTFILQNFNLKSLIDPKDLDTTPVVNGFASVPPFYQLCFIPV
For `C[C@@H](C(=O)O)[C@@H]1C[C@@]1(C)[C@@H](NC(=O)OCc1ccccc1)c1ccccc1`, the “activity, negative = inhibition” value was -18.6%. In the case of `O=[N+]([O-])c1cccc2c[nH]nc12`, the AC50 is reported as “inactive”. `CCCCc1cc2ccccc2c(OCCN(C)C)n1` showed an activity, negative = inhibition of -31.4% [at 25.6 µM]. In the case of `Cc1cc(NC(=O)COC(=O)c2ccc(S(=O)(=O)N3CCCc4ccccc43)cc2)no1`, the AC50 is reported as 4.47 µM (active). For `O=C(OCCNC(=O)c1ccc2ccccc2n1)c1ccc(F)cc1`, the AC50 was 7.94 µM (active). For `COc1cccc(/C=c2/s/c(=C(\C#N)C(=O)N3CCOCC3)n(-c3ccccc3)c2=O)c1`, the “activity, negative = inhibition” value was -26%. `c1ccc(C(c2ccccc2)N2CC3(CCNCC3)C2)cc1` was tested, and the “activity, negative = inhibition” value was -26.7%. In the case of `CC(C)Cn1c(C(C)C)nc([N+](=O)[O-])c1S(=O)(=O)c1ccc(F)cc1`, the AC50 is reported as 5.01 µM (active). With `CCOc1cc(/C=N/NC(=O)COc2cccc(C)c2)ccc1OC(=O)c1cccs1` the AC50 was 8.91 µM (active). `CC[N+](CC)(CC)CCOc1cccc(OCC[N+](CC)(CC)CC)c1OCC[N+](CC)(CC)CC` was tested, and the activity, negative = inhibition was 33.1% [at 25.6 µM]. In the case of `CCCC(=O)Nc1cccc(Oc2nc(C)cc(C)c2C#N)c1`, the AC50 is reported as 17.8 µM (active). With `CCn1c(-c2ccccc2Cl)nn(CC(=O)Nc2ccccc2OC)c1=S` the AC50 was 0.891 µM (active). `Cc1ccc(NC(=O)c2sccc2SCc2cccc(C(F)(F)F)c2)cc1` was tested, and the AC50 was 0.631 µM (active). For `O=S(=O)(/N=C(\Sc1ccccc1)c1ccccc1)c1ccc(Cl)cc1`, the AC50 was 15.8 µM (active). For `O=c1c(-c2ccc(F)cc2)nc2cnc(N3CCNCC3)nc2n1Cc1cccs1`, the AC50 was 15.8 µM (active). In the case of `CO[C@H]1COC(=O)[C@H](C)NC(=O)C/C=C\[C@@H](C)[C@H](OC)COC(=O)[C@@H](OCc2ccccc2)/C=C\[C@@H]1C`, the activity, negative = inhibition is reported as 1.79% [at 11.4 µM]. In the case of `CC(=O)Nc1ccnc(-c2cccnc2)n1`, the “activity, negative = inhibition” value is reported as 46.4%. `COc1ccc(S(=O)(=O)N2CCCN(CCC(=O)Nc3cccc(C(F)(F)F)c3)CC2)cc1` was tested, and the AC50 was 2.51 µM (active). In the case of `N#Cc1cccc(-c2nccc(-n3ccnc3)n2)c1`, the AC50 is reported as 7.94 µM (active). For `N#C/C(=C\c1ccc(O)c(O)c1)C(=O)OCCc1cccs1`, the AC50 was 6.31 µM (active). For `COc1cccc(Nc2ncc(C(=O)O)c3ccccc23)c1`, the “activity, negative = inhibition” value was -20.7%. `CN(C)S(=O)(=O)Oc1ccccc1C(=O)Nc1cccc(C(F)(F)F)c1` was tested, and the AC50 was 2 µM (active). In the case of `COc1cccc(Cn2c(=O)c(-c3cccs3)nc3cncnc32)c1`, the AC50 is reported as 5.01 µM (active). `O=c1[nH][nH]c(C(F)(F)F)c1C=Nc1cccc(Cl)c1` was tested, and the “activity, negative = inhibition” value was 26.9%. Work on `CC(C)=NNc1ncnc2nc[nH]c12` yielded an activity, negative = inhibition of 43.1% [at 11.4 µM]. `CCOC(=O)CSc1n[nH]c(NC(=O)c2cccc(C)c2)n1` was tested, and the AC50 was 5.01 µM (active). With `O=C(N/N=C/c1ccc(OCc2ccccc2)cc1)c1cccs1` the AC50 was 2.51 µM (active). `O=C1C2[C@@H](c3ccccc3)N[C@@H](c3ccccc3)C1[C@H](c1ccccc1)N[C@H]2c1ccccc1` showed an activity, negative = inhibition of -2.21% [at 11.4 µM]. With `COc1cccc(Nc2ncc3nc(C)c(=O)n(CCc4ccccc4)c3n2)c1` the “activity, negative = inhibition” value was -33.4%. `COc1ccc(-n2c(=O)c(-c3cc(F)cc(F)c3)nc3cnc(N4CCOCC4)nc32)cc1` was tested, and the “activity, negative = inhibition” value was -21.1%. In the case of `Cc1nc2c(O)cccc2c(=O)[nH]1`, the AC50 is reported as 0.398 µM (active). `COc1ccc(C)cc1NC(=O)CCC(=O)Nc1nnc(C(F)(F)F)s1` was tested, and the “activity, negative = inhibition” value was -6.2%. With `Cc1cccc(/C=N\Nc2cn[nH]c(=O)c2Cl)c1` the AC50 was 10 µM (active). In the case of `c1ccc(C(c2ccccc2)N2CCCC3(CCNCC3)C2)cc1`, the “activity, negative = inhibition” value is reported as -20.4%. In the case of `COc1ccc(CCN(C)Cc2ccc(OCc3ccccc3)c(OC)c2)cc1OC`, the “activity, negative = inhibition” value is reported as -21.5%. Work on `CCOC(=O)CCN1C(=O)[C@H]2[C@H]3[C@H](O)[C@H](O)C/C(=N/OC[C@@H](O)COCc4ccco4)[C@@H]3CC[C@@H]2C1=O` yielded an activity, negative = inhibition of 40.5% [at 11.4 µM]. With `COc1ccc(C2/C(=C(/O)c3ccccc3)C(=O)C(=O)N2c2ccccn2)c(OC)c1` (centres undefined) the “activity, negative = inhibition” value was -17.8%. `O=[N+]([O-])c1ccc(C2=Nn3c(nnc3-c3ccc(Cl)cc3)SC2)o1` was tested, and the AC50 was 2.51 µM (active). For `Cc1ccc(NC(=S)/C(=C(\[O-])c2ccc(C)c([N+](=O)[O-])c2)[n+]2ccccc2)cc1C`, the AC50 was 7.94 µM (active). In the case of `Cc1ccc2c(c1)N(CC(=O)NCc1cccs1)C(=O)C(C)O2` (centres undefined), the AC50 is reported as 2.51 µM (active). `O=C1CC(c2cccc(F)c2)SC(N(c2ccccc2)c2ccccc2)=N1` (centres undefined) was tested, and the AC50 was 5.01 µM (active). In the case of `CCCC[C@H]1C[C@@H]1[C@@H]1N(P(=O)(c2ccccc2)c2ccccc2)C[C@@](O)(c2ccccc2)CC12CC2`, the “activity, negative = inhibition” value is reported as -12.3%. `COC(=O)C(NNc1ccccc1)(NC(=O)c1ccccc1F)C(F)(F)F` (centres undefined) was tested, and the AC50 was 2.24 µM (active). `Cc1c(NC(C)C)c(=O)n(-c2ccccc2)n1C` was tested, and the “activity, negative = inhibition” value was 13.9% [at 25.6 µM]. In the case of `COc1ccc(C2CC(=O)c3cnc(Nc4cc(C)cc(C)c4)nc3C2)cc1` (centres undefined), the AC50 is reported as 11.2 µM (active). Molecule `COc1ccc(Cc2ccccc2C(=O)O)c2ccccc12` has an activity, negative = inhibition of 12.2% [at 11.4 µM]. With `Cc1cccc(C(=O)O)c1C[C@H]1NCC[C@H]2c3ccccc3N[C@@H]12` the activity, negative = inhibition was 3.69% [at 11.4 µM]. With `COc1ccccc1CN1CC[C@@]2(CCCN(C(=O)c3cccn3C)C2)C1` the “activity, negative = inhibition” value was 6.39%. In the case of `Cc1cc(C)c(NC(=O)C(C)Sc2nnc(-c3ccco3)n2-c2ccccc2)c(C)c1` (centres undefined), the AC50 is reported as 1.78 µM (active). With `Cc1ccc(C)c(NC(=O)NCc2ccc(Cl)cc2)c1` the AC50 was 1.58 µM (active). With `CN1CCN(c2ncc3nc(-c4ccccc4)c(=O)n(Cc4cccs4)c3n2)CC1` the “activity, negative = inhibition” value was -25.6%. For `COc1ccc(NC(=O)c2cc(S(=O)(=O)N3CCS(=O)(=O)CC3)ccc2Cl)cc1`, the “activity, negative = inhibition” value was 31.1%. For `CCc1cc2c(nc1CC)CCN(CC/C(C)=N/O[C@@H](C)c1cn([C@H](CO)Cc3ccccc3)nn1)C2`, the activity, negative = inhibition was -17.2% [at 11.4 µM] and -16.8% [at 11.4 µM]. With `O=C(CCS(=O)(=O)c1cccc2nsnc12)NC1CCCCC1` the AC50 was 11.2 µM (active). `CCCCNc1nc(-c2ccccc2)c(C(=O)OCC)cc1C#N` was tested, and the AC50 was 17.8 µM (active). For `Cc1ccc(C)c(NC(=O)Cn2nnc(C(=O)NCc3cccs3)c2N)c1`, the “activity, negative = inhibition” value was -1.93%. For `COc1ccccc1CNS(=O)(=O)c1ccc2[nH]cc(C(=O)O)c(=O)c2c1`, the “activity, negative = inhibition” value was -6.93%. `Cn1c(=O)c2c(ncn2CN2CCN(Cn3cnc4c3c(=O)n(C)c(=O)n4C)CC2)n(C)c1=O` was tested, and the activity, negative = inhibition was -11.6% [at 11.4 µM]. `Cc1ccc(CS(=O)(=O)CCC(=O)NCCCOC(C)C)cc1` was tested, and the “activity, negative = inhibition” value was -10.4%. For `Clc1ccccc1C(Nc1cnccn1)Nc1cnccn1`, the “activity, negative = inhibition” value was 12% [at 11.4 µM]. For `O=C1CC(N2CCOCC2)C(=O)N1c1cccc(Cl)c1` (centres undefined), the AC50 was 8.91 µM (active). With `COc1ccc(-n2c(=O)c(C)nc3cnc(Oc4ccccc4)nc32)cc1` the “activity, negative = inhibition” value was -13.4%. For `C=CCNC(=S)N/N=C/c1ccc(OCc2ccccc2)cc1`, the “activity, negative = inhibition” value was -0.29%. With `CCOc1ccc(Cc2nc(C)c(CC(=O)N3CCOCC3)c(=O)[nH]2)cc1` the “activity, negative = inhibition” value was -0.806%. With `N#Cc1c(-c2ccc(Cl)cc2)nc2n(c1=O)CCCS2` the AC50 was 7.94 µM (active). With `COc1cccc(/C=N/n2nnc3c(cnn3-c3ccccc3)c2=O)c1` the “activity, negative = inhibition” value was -9.6%. With `Cc1nc(SCc2cccc(Oc3ccccc3)c2)n[nH]1` the AC50 was 5.01 µM (active). For `COC(=O)c1[nH]c2cc(OC)ccc2c1NC(=O)CCN1CCSCC1`, the “activity, negative = inhibition” value was -20.9%. In the case of `CSC1(SC2=NCCN2)SC2(NCCN2)S1`, the AC50 is reported as 1.58 µM (active). With `COc1cc(/C=N\NC(=O)C2C(=O)NCC2c2ccccc2)cc(OC)c1O` (centres undefined) the “activity, negative = inhibition” value was -13.1%. `O=C(N/N=C/c1c[nH]c2ccc(Br)cc12)c1ccn(Cc2ccc(Cl)cc2)n1` was tested, and the AC50 was 3.55 µM (active). For `COc1ccc(CCN(C)CCC(=O)Nc2c(C)cc(C)cc2C)cc1OC`, the “activity, negative = inhibition” value was 12.6%. In the case of `O=C(COC(=O)c1ccccc1Nc1cccc(C(F)(F)F)c1)NCc1ccco1`, the AC50 is reported as 2 µM (active). In the case of `Nc1nc(NCCc2ccc(O)cc2)nc2nc(-c3ccco3)nn12`, the “activity, negative = inhibition” value is reported as -37.2%. For `CC(=O)Nc1ccc(S(=O)(=O)NC(CC(=O)NCCCN2CCOCC2)C(C)C)cc1` (centres undefined), the “activity, negative = inhibition” value was -6.43%. In the case of `CCCc1c(O)c2ccccc2n(-c2ccccc2)c1=O`, the AC50 is reported as 11.2 µM (active). `COc1ncnc(NS(=O)(=O)c2ccc(N)cc2)c1OC` was tested, and the activity, negative = inhibition was -33.9% [at 25.6 µM]. With `O=C(Nc1ccccc1N1CCN(C(=O)c2ccccc2)CC1)c1cc(Br)ccc1Cl` the AC50 was 3.16 µM (active). In the case of `O=C(OC1CCN(c2ncc(C(F)(F)F)cc2Cl)CC1)c1ccccc1`, the AC50 is reported as 11.2 µM (active). In the case of `COc1ccc(S(N)(=O)=O)cc1C(=O)NCCCN1CCN(c2ccc(C)cc2)CC1`, the “activity, negative = inhibition” value is reported as -18.3%. With `COc1ccc(C2CC(=O)CC(=O)C2n2cncn2)cc1` (centres undefined) the “activity, negative = inhibition” value was -14.6%. With `O=S(=O)(C[C@H](O)C(Cl)(Cl)Cl)NNc1ccccc1` the activity, negative = inhibition was -25.2% [at 11.4 µM]. With `CCc1ccc2[nH]c(O)c(N=Nc3nc(-c4ccccc4)cs3)c2c1` the AC50 was 15.8 µM (active). With `CCOc1cc(NC(=O)C2CCCCC2)c(OCC)cc1NC(=O)c1ccco1` the AC50 was 7.94 µM (active). `c1ccc(CNc2ncnc3ccc(-c4ccc5c(c4)OCO5)cc23)cc1` was tested, and the AC50 was 3.16 µM (active). `Cc1c(C(=O)NCCC2=CCCCC2)cccc1[N+](=O)[O-]` was tested, and the AC50 was 10 µM (active). With `O=C(N/N=C/C=C/c1ccc([N+](=O)[O-])cc1)c1cccs1` the “activity, negative = inhibition” value was -2.41%. `COc1ccc(NC(=O)N2CC[C@@]3(CCCN(S(C)(=O)=O)C3)C2)cc1` was tested, and the “activity, negative = inhibition” value was 17.2%. `Cn1c(=O)n(CC#N)c2ccccc21` was tested, and the “activity, negative = inhibition” value was 2.79%. With `O=C(O)[C@@H](O)[C@@H](O)[C@@H](O[C@H]1O[C@@H](CO)[C@@H](O)[C@@H](O)[C@@H]1O)[C@@H](O)CO` the AC50 was “inactive”. For `CCOc1ccc2[nH]c(=O)c(CN(CCc3ccccc3)C(=O)N3CCCC3)cc2c1`, the AC50 was 20 µM (active). In the case of `Cc1ccc(-c2n[nH]c(=S)n2/N=C/c2cccn2C)cc1`, the AC50 is reported as 14.1 µM (active). With `O=c1cc(-c2ccccc2)oc2cc(O)cc(O)c12` the AC50 was 0.794 µM (active). For `COCCn1c(=O)cnc2cnc(Oc3ccccc3)nc21`, the AC50 was 10 µM (active).
On the % scale 0 is the no-effect control and ±100 the full control effect.
